A selection: hits, their analogues and other compounds. The true share with any hit is near 22%.
Measles CPE: protection of cells from measles virus. Measles virus-infected cells, CPE protection, absorbance. protection (pct of control), % at 4 µM. hit rate 1.5% among 140,000. AID 841; in the data active = protection mostly above about 24%, no sharp cut-off; inactive = mostly below about 26%
CYP2C19 activ: cytochrome P450 2C19 (human) activation. activation factor at 5 µM. 96,000 tested, under 10 active. recombinant CYP2C19, luciferin-H EGE luminescence; stronger effect = higher value; 0 = fully inhibited enzyme, 1 = untreated enzyme;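 active = activation factor of at least 2 at 5 µM in the primary screen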
Target sequence (P33261 whole entry, looked up): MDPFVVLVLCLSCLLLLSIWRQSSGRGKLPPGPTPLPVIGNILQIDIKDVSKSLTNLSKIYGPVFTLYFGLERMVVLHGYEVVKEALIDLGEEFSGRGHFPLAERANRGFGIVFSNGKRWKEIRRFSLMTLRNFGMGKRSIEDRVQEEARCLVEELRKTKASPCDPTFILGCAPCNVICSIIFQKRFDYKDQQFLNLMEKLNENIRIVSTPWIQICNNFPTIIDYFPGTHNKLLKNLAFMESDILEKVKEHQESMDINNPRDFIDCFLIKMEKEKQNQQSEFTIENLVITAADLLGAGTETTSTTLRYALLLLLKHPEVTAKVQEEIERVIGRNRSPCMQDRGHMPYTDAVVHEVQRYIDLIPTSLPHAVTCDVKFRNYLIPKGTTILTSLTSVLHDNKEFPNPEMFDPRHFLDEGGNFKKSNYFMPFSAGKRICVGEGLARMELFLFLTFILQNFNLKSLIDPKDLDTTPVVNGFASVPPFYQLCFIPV
CYP2C9 inh: blocks human cytochrome P450 2C9; P11712; CYP2C9 Supersomes, luciferin-H conversion, luminescence; inhibition, % at 5 µM; hit rate 20% among 96,000; AID 777;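 active = blocking of liver enzyme CYP2C9 beyond about 50% at 5 µM, limit read from the data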
CYP2C19 inh: inhibitors of human CYP2C19; inhibition, % at 5 µM; P33261; AID 778; CYP2C19 Supersomes, luciferin-H EGE luminescence, 30 min; hit rate 21% among 96,000;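 active = CYP2C19 inhibition above a set limit at 5 µM in the primary screen, cut at about 50% in these data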
CYP2C9 activ: increases human cytochrome P450 2C9 activity | P11712 | recombinant CYP2C9, luciferin-H conversion, luminescence; stronger effect = higher value; factor 1 = untreated enzyme, 0 = blocked | activation factor at 5 µM | hit rate 1.4% among 96,000 | AID 1024;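 active = activation factor of 2 or more for CYP2C9 at a 5 µM dose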
Hits are given with their value; 0 = inactive; - = not tested or not shown.

SMILES	Measles CPE	CYP2C19 activ	CYP2C9 inh	CYP2C19 inh	CYP2C9 activ
Cc1ccccc1OC(=O)C1C(c2ccccc2)C(C(=O)O)C1c1ccccc1 (configuration not stated)	0	0	0	0	0
O=C(c1ccccc1)c1cc2ccccc2o1	0	0	0	0	0
Cn1c(=O)n(C)c2cc(S(=O)(=O)NCCO)ccc21	0	0	0	0	0
O=C(CSc1nccc(=O)[nH]1)c1ccccc1Br	0	0	55.0	0	0
c1ccc2c(c1)ncn2Cc1nnc2sc(-c3ccncc3)nn12	0	0	0	78.5	0
COc1cccc(-c2csc(N3CCN(C(=O)C4CCCCC4)CC3)n2)c1	0	0	58	77	0
Cc1ccc(NS(=O)(=O)c2ccc(OCC(=O)Nc3cccc([N+](=O)[O-])c3)c(C)c2)cc1	0	0	89	52	0
COc1ccc(N(CC(=O)NCc2ccco2)S(C)(=O)=O)cc1	0	0	0	0	0
CCN(CCCNC(=O)C1CCCN(S(=O)(=O)c2cnc[nH]2)C1)c1ccccc1 (configuration not stated)	0	0	52	78	0
Cc1nc2sc3c(c2c(=O)o1)CCCC3	0	0	0	0	0
Cc1ccc(/C=C/C(=O)Nc2cc(=O)n(C)c(=O)n2C)o1	0	-	-	-	-
O=C(CN(C1CC1)S(=O)(=O)c1ccc(S(=O)(=O)N2CCCCCC2)cc1)Nc1ccccc1	0	0	0	0	0
COc1ccc(-c2nn(-c3ccccc3)cc2CNC(=O)c2cccc([N+](=O)[O-])c2)cc1	0	-	-	-	-
COc1ccc(CCNC(=O)CCNS(=O)(=O)c2cccc3nsnc23)cc1OC	0	0	0	72	0
S=C(Nc1ccccc1)Nc1ccc(Cl)cc1Cl	0	0	0	58	0
O=C(Nc1ccc2c(c1)nc1n2CCSC1)c1ccccc1	0	0	54	0	0
O=C(CNC1CCCCCC1)c1cccs1	0	-	-	-	-
CSc1nc(-c2ccccc2)nc(N2CCCC2)c1C(C)=O	0	0	0	0	0
CC1=NN(c2ccccc2)C(=O)/C1=C\c1c(C)[nH]n(-c2ccccc2)c1=O	0	0	51	0	0
CCN(CC)S(=O)(=O)c1ccc(C(=O)OCCNC(=O)c2cccnc2)cc1	0	0	72	0	0
CC(CCc1ccccc1)NC(=O)c1ccco1 (configuration not stated)	0	-	-	-	-
COc1ccccc1N1CCN(C(=O)c2sc3nc(-c4ccc(F)cc4)cn3c2C)CC1	0	0	50.4	0	0
CC1(C)Cc2c(ccc3ccccc23)/C(=C/C#N)N1	0	0	0	0	0
c1coc(Cn2c(SCc3nc4ccccc4[nH]3)nnc2-c2cccs2)c1	0	0	92	98	0
Cn1c2ccccc2c2c(C(=O)N3CCN(c4ccccn4)CC3)cn(C3CCCC3)c(=O)c21	0	0	94	69	0
SMILES	Measles CPE	CYP2C19 activ	CYP2C9 inh	CYP2C19 inh	CYP2C9 activ
CCOP(=O)(c1ccc(N(C)C)cc1)C(O)c1cc(OC)c(OC)c(OC)c1 (configuration not stated)	0	0	0	0	0
O=C(CSc1nc2ccccc2c(=O)n1NC(=O)c1ccccc1)c1ccccc1	0	0	86	0	0
COc1ccc(N2CCN(S(=O)(=O)c3ccc(C(=O)NCc4ccco4)cc3)CC2)cc1	0	-	-	-	-
Cc1ccccc1C(=O)N/N=C/c1ccc(OCC(=O)N2CCCCC2)cc1	0	0	0	0	0
COc1cc(/C=C/C(=O)OCC(=O)N2CCN(C(=O)c3ccco3)CC2)ccc1O	0	-	-	-	-
Cc1ccc(C(=O)/C=C/c2c[nH]c3ccccc23)cc1	0	0	68.6	67.9	0
CC(C)(C)OC(=O)N[C@@H](Cc1ccccc1)c1nnc(S(=O)(=O)Cc2cccc(F)c2)o1	0	0	60	0	0
CCC(=O)N1CCCc2cc(S(=O)(=O)N3CCN(c4ncccn4)CC3)ccc21	0	0	96	98	0
CCCCn1nnnc1NCc1cccnc1	0	0	0	70.3	0
COc1cc(C2C(C(C)=O)=C(O)C(=O)N2CCc2c[nH]c3ccccc23)ccc1O (configuration not stated)	0	0	64	0	0
CC(C#N)Sc1nc2ccccc2c(=O)n1-c1ccccc1 (configuration not stated)	0	0	0	0	0
CCOC(=O)c1ccc(NC(=O)C(C)NS(=O)(=O)c2ccc(OC)cc2)cc1 (configuration not stated)	0	0	0	50	0
COCc1nnc(NC(=O)c2ccccc2[N+](=O)[O-])s1	0	-	-	-	-
N#CN=C1CCCCCN1CC(N)=O	0	0	0	0	0
CCCN(CCC)C(=O)Cn1c(=O)n(CCCCCC(=O)Nc2ccccc2)c(=O)c2sccc21	0	-	-	-	-
S=C(NCc1cccs1)Nc1cccc(Cl)c1	0	0	0	62	0
Cc1cc(C)nc(N2CCC(C(=O)Nc3ccc4c(c3)CCC4)CC2)n1	0	0	0	0	0
O=C(CSc1nnc(Cn2c(=O)sc3ccccc32)n1-c1ccccc1)N1CCCC1	0	-	-	-	-
COc1ccc(/C=N/OCc2nc3c4c(ncn3n2)Oc2ccc3ccccc3c2C4c2ccccc2)cc1 (configuration not stated)	0	0	0	69.3	0
O=C(Cn1nnc(-c2ccccc2Cl)n1)NCc1ccc2c(c1)OCO2	0	0	94	0	0
CC(=O)/C=C(\C)NCCNc1c(F)c(F)c(CO)c(F)c1F	0	0	0	79	0
CN(Cc1ccccc1)C(=O)c1ccccc1Br	0	-	-	-	-
CCCCOC(=O)Nc1cc(OC)c(Cl)cc1OC	0	0	61	98	0
COc1ccccc1C1CC(c2c(-c3ccccc3)c3cc(Cl)ccc3[nH]c2=O)=NN1S(C)(=O)=O (configuration not stated)	0	0	60	0	0
CCn1nnnc1SCC(=O)Nc1ccc(OC)cc1	0	-	-	-	-
SMILES	Measles CPE	CYP2C19 activ	CYP2C9 inh	CYP2C19 inh	CYP2C9 activ
C/C(=N\OC(=O)c1ccccc1F)c1nccs1	0	0	0	0	0
Cc1cc(C)c2cc(C#N)c(NCCOC(=O)c3ccccc3C)nc2c1	0	0	68	62	0
CC(C)NC(=O)[C@@H]1C[C@@]1(C)[C@@H](NC(=O)OCc1ccccc1)c1ccccc1	0	-	-	-	-
Cc1ccc(S(=O)(=O)c2nc(Nc3nccs3)sc2Cl)cc1	0	0	60	68	0
Cc1cc(C)nc(SCNC(=O)c2ccc(F)cc2)n1	0	0	0	62	0
COc1ccc(CC(=O)N2CCCc3ccccc32)cc1OC	0	0	0	0	0
COc1ccc(N/C=C/C(=O)c2ccc(Oc3ncccn3)cc2)cc1	0	0	0	0	0
CN(C)c1nc(OCCNC(=O)COc2ccc(Cl)cc2Cl)nc(N2CCOCC2)n1	0	0	81.6	0	0
